Screens (PubChem BioAssay)
NOD2-RIPK2 inh: NOD2-RIPK2 binding disruptors in cells, primary screen, fluorescence, CHO cells, BLA complementation. Receptor-interacting serine/threonine-protein kinase 2 (Homo sapiens), O43353. CCF4 ratio. inhibition, % at 4.98 µM. actives 0.38% (n = 360,000). AID 624267, 2012; in the data active = inhibition above about 21%;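 also: 0% = vehicle only and 100% = reference blocker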
Neddylation inh: inhibitors of cullin neddylation, primary screen, biochemical, TR-FRET, uHTS, NAE and Ubc12. NEDD8-conjugating enzyme Ubc12 (Homo sapiens) + NEDD8-activating enzyme E1 regulatory …. inhibition, % at 25 µM. actives 0.58% (n = 360,000). AID 651699, 2012; in the data active = inhibition above about 36%
Target sequence (P61081 whole entry, looked up): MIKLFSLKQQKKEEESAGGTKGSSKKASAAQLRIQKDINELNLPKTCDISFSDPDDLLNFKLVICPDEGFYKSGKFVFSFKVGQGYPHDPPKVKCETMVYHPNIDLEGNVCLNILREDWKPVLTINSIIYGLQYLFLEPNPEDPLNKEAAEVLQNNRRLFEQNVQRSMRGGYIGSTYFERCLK
Target sequence (Q13564 whole entry, looked up): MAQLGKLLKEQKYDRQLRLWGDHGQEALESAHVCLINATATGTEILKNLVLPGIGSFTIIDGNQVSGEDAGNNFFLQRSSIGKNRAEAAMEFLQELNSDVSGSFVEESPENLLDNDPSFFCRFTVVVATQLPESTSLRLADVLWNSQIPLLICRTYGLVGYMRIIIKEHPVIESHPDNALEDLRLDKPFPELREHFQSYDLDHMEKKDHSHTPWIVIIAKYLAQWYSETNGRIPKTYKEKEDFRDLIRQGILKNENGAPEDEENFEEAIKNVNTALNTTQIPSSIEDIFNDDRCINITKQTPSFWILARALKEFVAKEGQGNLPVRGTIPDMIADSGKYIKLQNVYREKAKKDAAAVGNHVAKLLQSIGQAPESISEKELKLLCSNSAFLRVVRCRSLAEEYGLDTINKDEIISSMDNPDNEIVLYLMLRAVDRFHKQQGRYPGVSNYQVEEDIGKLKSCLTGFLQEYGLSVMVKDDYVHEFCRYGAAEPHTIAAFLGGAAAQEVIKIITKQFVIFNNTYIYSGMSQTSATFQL
NPR1 activator: GC-A stimulated cGMP production enhancers – HEK293 GC-A cells, cGMP TR-FRET, EC30 ANP, primary screen; activation, % at 10 µM; 0% at EC30 ANP, 100% saturating ANP; Atrial natriuretic peptide receptor 1 (Homo sapiens), P16066; actives 0.14% (n = 370,000); in the data active = activation above about 40%
TLR4-MyD88 BLA: inhibitors of TLR4-MyD88 association in cells, primary screen, cell-based, HeLa CL3-4, BLA complementation, FRET ratio; HeLa CL3-4 TLR4/MyD88 BLA complementation; inhibition, % at 8.4 µM; actives 0.18% (n = 200,000); AID 861, 2007; in the data active = inhibition above about 25%;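 also: 0% = vehicle and 100% = reference inhibitor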
TLR9-MyD88 inh: inhibitors of TLR9-MyD88 association in cells, primary screen, cell-based, CHO, BLA complementation, fluorescence. Toll-like receptor 9 (Homo sapiens) + Myeloid differentiation primary response protein …. actives 0.21% (n = 340,000). CCF4 FRET ratio. inhibition, % at 4.98 µM;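 active = inhibition above the mean over all tested compounds plus 3 SD, cut at about 21% in these data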;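 also: 0% = DMSO only wells and 100% = clavulanate BLA inhibitor control wells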
GC-B act: human GC-B receptor activators, primary screen, HEK293 GC-B cells, cGMP TR-FRET, EC30 CNP; Atrial natriuretic peptide receptor 2 (Homo sapiens), P20594; 0% at EC30 CNP, 100% saturating CNP; activation, % at 10 µM; actives 0.11% (n = 370,000);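 active = activation at 10 µM reaching about 35% in either raw or pattern-adjusted values, limit read from the data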
The depositor's hits bear a star; / = not tested or not shown. Sampled rows, rich in hits. Any-hit rate of the full collection: about 1.2%.

SMILES	NOD2-RIPK2 inh	Neddylation inh	NPR1 activator	TLR4-MyD88 BLA	TLR9-MyD88 inh	GC-B act
O=C(NN=Cc1ccc(O)cc1O)c1ccccc1NS(=O)(=O)c1cccs1	0	43*	1	/	-6	2
O=C(NC1CCCCN(Cc2ccc(Cl)cc2)C1=O)c1ccccn1 (configuration not stated)	/	/	9	/	/	2
S=c1[nH]nc(-c2cc(-c3ccccc3)n[nH]2)n1N=Cc1c[nH]c2ccccc12	/	/	-4	/	/	-12
CCCCNC(=S)NNc1c(Cl)cc(Cl)cc1Cl	-13	5	4	-2	7	-1
Cc1ccc(CNC(=O)OC(C)(C)C)c(/C=C/S(=O)(=O)NCCc2ccccc2)c1	/	/	-2	/	/	-3
Fc1ccccc1-c1nc2nc3ccccc3nc2n1CC1CCCO1 (configuration not stated)	-2	46*	-5	/	7	0
CCCc1nn(C)c2c(=O)[nH]c(-c3cc(S(=O)(=O)Nc4ccc(NC(C)=O)cc4)ccc3OCC)nc12	2	8	41*	/	1	55*
C#CCOCCOCCOCCNc1nc(N2CCN(C(=O)CCCCCCCCCCNC(=O)[C@H](CCCCN)n3cc(C)nn3)CC2)nc(N2CCN(C(=O)CCCCCCCCCCNC(=O)[C@@H]([C@H](C)CC)n3cc(CCCCCN)nn3)CC2)n1	50*	-25	/	/	23*	/
Cc1[nH]c(=O)c(C(=O)/C=C/c2ccccc2F)c2c1CCCC2	23*	1	18	-9	6	12
C/C(Cl)=C\Cn1c(Nc2ccccc2)nc2c1c(=O)n(C)c(=O)n2C	5	18	62*	-3	4	55*
CC(=O)c1ccc(NC(=O)NC2CCCCN(Cc3cccc(Cl)c3)C2=O)cc1 (configuration not stated)	/	/	-1	/	/	-7
CCOc1cc(N2CCOCC2)c(OCC)cc1NC(=O)COC(=O)c1ccc([N+](=O)[O-])o1	5	-29	37	/	-8	37*
C[C@@H]1CN([C@@H](C)CO)C(=O)CCCn2nncc2CO[C@H]1CN(C)C(=O)c1ccc2ccn(C)c2c1	-14	6	0	/	7	-1
Cc1ccc(Cn2c(=N)c(C(=O)NCc3ccco3)cc3c(=O)n4ccccc4nc32)cc1	-12	63*	53*	9	-18	12
COc1cc(-c2nc3ccc(C)cn3c2Nc2ccc3c(c2)OCCO3)ccc1O	0	/	36	-4	10	39*
COc1cc(C(C)=O)ccc1Oc1ncnc2c1cnn2-c1cccc(Cl)c1	-10	-17	3	-13	-4	-5
O=C(O)CCc1ccc(-c2ccccc2)n1CC1CCCO1 (configuration not stated)	-7	52*	3	17	2	3
COc1ccc(NC(=O)CSc2nnc(-c3cccs3)o2)cc1Cl	/	/	-2	/	/	-2
COc1ccccc1Cn1c(=O)oc2ccccc21	-4	1	7	/	-5	3
Cc1nn(-c2ccccc2)c(C)c1NC(=O)COc1ccc2ccccc2c1	49*	-10	3	-5	8	-9
O=C(COC(=O)c1cc([N+](=O)[O-])ccc1NCCO)Nc1cccnc1Cl	-3	-34	56*	/	-4	57*
CC(C)(C)C(=O)COC(=O)CNC(=O)c1ccc(Oc2ccccc2)cc1	1	5	42*	0	-1	-1
Cc1cccc(Nc2nnc(-c3ccc(N4CCOCC4)c([N+](=O)[O-])c3)c3ccccc23)c1	-4	-16	32	-5	0	48*
CCN(CC)C(=O)CC[C@H]1CC[C@]2(CCCN(Cc3ccc(OC)cc3)C2)O1	/	/	-3	/	/	-7
CS(=O)(=O)Nc1ccc(-c2cncc3nccn23)cc1	3	50*	4	/	/	0
SMILES	NOD2-RIPK2 inh	Neddylation inh	NPR1 activator	TLR4-MyD88 BLA	TLR9-MyD88 inh	GC-B act
CC(C)Oc1ccc(C(=O)N/N=C/c2ccc(-c3ccc(S(=O)(=O)Nc4ncccn4)cc3)o2)cc1	-4	48*	1	7	5	11
O=C(C(=O)N1CCN(S(=O)(=O)c2cccc3ccccc23)CC1)c1cccc(C(F)(F)F)c1	/	/	0	/	/	1
COc1ccc(Nc2c(-c3ccco3)nc3ccc(C)cn23)cc1	-1	/	31	-8	5	36*
COc1ccc(CCNC(=O)COC(=O)/C=C/c2cc(OC)ccc2OC)cc1	-3	49*	4	/	-6	-4
N#Cc1ccccc1CSc1nnc(-c2ccncc2)o1	-3	0	/	/	2	/
Cc1cccc2cc(C#N)c(N3CCN(C)CC3)nc12	2	39	5	2	-4	-1
C=CCn1c(=O)c2c3c(sc2n2c(Nc4ccc(OC)cc4)nnc12)CCCC3	1	2	48*	8	-13	54*
Cc1cccc(N=c2oc3cc(O)ccc3cc2C(N)=O)c1	-51	62*	16	-45	-75	11
CC(=O)c1c(C)n(-c2cccc(Cl)c2)c2ccc(O)cc12	4	9	66*	/	2	11
COc1ccccc1-c1cc(C(F)(F)F)nc(S(=O)(=O)CCCC(=O)NC(C)C)n1	-4	14	73*	-2	-5	16
CC(Oc1ccccc1)C(=O)N1CCN(c2ccc(N3CCCCC3)nn2)CC1 (configuration not stated)	2	46*	-2	/	0	-3
CC(C)c1ccc(Nc2nnc(SC3CCOC3=O)s2)cc1 (configuration not stated)	-1	9	65*	2	8	14
CC(C)C[C@H]1COc2cc(Br)ccc2S(=O)(=O)N1Cc1cn(Cc2ccc(C(F)(F)F)cc2)nn1	/	/	0	/	/	4
C[C@@H]1COc2cc(N3CCCCC3)ccc2S(=O)(=O)N1	/	/	7	/	/	1
